Screens: PubChem, National Center for Advancing Translational Sciences (NCATS)
Shown are actives, neighbours in structure and some others; about 22% of the full set was active somewhere.
Shiga toxin inh = blocks Shiga toxin action in Vero cells; Vero cells, Shiga toxin protein synthesis inhibition reporter; AID 2315; inhibition, % at 38.7 µM; hit rate 9.2% among 290,000; in the data active = inhibition mostly above about 28%, no sharp cut-off; inactive = mostly below about 43%
Pf growth 96h = inhibits malaria parasite growth, 96 h. P. falciparum luciferase reporter growth, 96 h. Potency, µM (series often up to 28.7 µM), most hits filed as inhibitors. hit rate 6.9% among 320,000
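Luminescence readout: decreased luciferase signal marks inhibited growth of reporter-expressing P. falciparum in infected red cells (2% hematocrit, 0.05% parasitemia final), exposed to compound two generations (96 h, 37 C, 5% CO2).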
Cycloheximide cs = counter-screen hit for Shiga toxin inhibitors, cycloheximide | cell reporter, cycloheximide protein synthesis inhibition counterscreen | max response, % | hit rate 12% among 300,000 | AID 2314; in the data active = max response mostly above about 13%, no sharp cut-off; inactive = mostly below about 14%; also: read at 38.3 µM for the half of the compounds with a filed dose
Pf growth 48h = inhibits P. falciparum growth in the first generation, 48 h; P. falciparum luciferase growth in erythrocytes, 48 h; Potency, µM (top dose mostly 28.7 µM), hits mostly inhibitors; hit rate 5.9% among 310,000; AID 504832
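First compound was added to culture medium, then infected red cells at 0.1% parasitemia and 2% hematocrit (final). After incubation at 37 C under 5% CO2, luciferase detection reagent was dispensed and light output recorded.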
LmPK inh = blocks Leishmania mexicana pyruvate kinase activity | purified LmPK, Kinase-Glo ATP luminescence, 1 h | Potency, µM (titrated, usually from 57.5 µM), hits mostly inhibitors | hit rate 0.37% among 290,000 | Q27686
Target sequence (Q27686 whole entry, looked up): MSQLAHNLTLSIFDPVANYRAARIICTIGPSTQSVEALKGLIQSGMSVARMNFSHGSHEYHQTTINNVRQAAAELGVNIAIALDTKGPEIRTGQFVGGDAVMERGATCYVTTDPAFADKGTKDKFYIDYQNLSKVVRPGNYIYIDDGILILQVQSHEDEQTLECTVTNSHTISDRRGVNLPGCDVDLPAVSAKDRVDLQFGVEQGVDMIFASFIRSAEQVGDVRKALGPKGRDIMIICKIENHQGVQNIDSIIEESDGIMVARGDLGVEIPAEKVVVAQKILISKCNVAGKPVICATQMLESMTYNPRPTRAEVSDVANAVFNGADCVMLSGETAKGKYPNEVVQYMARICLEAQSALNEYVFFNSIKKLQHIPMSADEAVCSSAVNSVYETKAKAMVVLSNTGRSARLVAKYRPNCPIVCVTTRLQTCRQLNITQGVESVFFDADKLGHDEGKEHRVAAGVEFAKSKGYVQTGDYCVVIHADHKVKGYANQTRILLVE
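Screened at intermediate enzyme activity to detect both inhibitors and activators: LmPK at 0.1 nM, with a 0.5 nM enzyme column as activation reference. PEP 0.5 mM, ADP 0.1 mM; ATP detected by luminescence after 1 h.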
A number is an active result. Unless noted, calls follow the shape of the dose curve; as a rule, active = well fitted inhibition curve with a large enough effect; inconclusive = small, poorly fitted or top-dose-only effect, or another doubt; inactive = no such curve, though single readings can be large or run the other way.

How did COc1cccc(CN(Cc2ccccc2F)S(=O)(=O)c2ccc(S(=O)(=O)NCc3ccccc3)cc2)c1 do in these assays?
Shiga toxin inh: inactive; Pf growth 96h: inconclusive; Cycloheximide cs: inactive; Pf growth 48h: inconclusive; LmPK inh: inactive

Results for Cc1cc(=O)[nH]c(N2CCCNCC2)n1 ?
Shiga toxin inh: inactive; Pf growth 96h: inactive; Cycloheximide cs: inactive; Pf growth 48h: 12µM; LmPK inh: inactive

How did CCOC(=O)NC1(NCC(C)C)Oc2ccccc2O1 do in these assays?
Shiga toxin inh: inactive; Pf growth 96h: inactive; Cycloheximide cs: inactive; LmPK inh: inactive

Results for CCOC(=O)CSc1nc2ccccc2c(=O)n1NC(=O)c1ccccc1 ?
Shiga toxin inh: 66.4; Pf growth 96h: 7.38µM; Cycloheximide cs: 37.2; Pf growth 48h: inactive; LmPK inh: inactive

What do the screens show for `Cc1cc(OCC(=O)OCC(=O)Nc2ccc(Cl)cn2)ccc1Cl`?
Pf growth 96h: inactive; Pf growth 48h: inactive

What do the screens show for `CN1CCN(c2c(F)cc3c(=O)c(C(=O)O)cn(CCF)c3c2F)CC1`?
Shiga toxin inh: inactive; Pf growth 96h: inactive; Cycloheximide cs: inactive; Pf growth 48h: inactive; LmPK inh: inactive

Results for Cc1ccc(C(=O)NCCSC(C)(C)C)cc1 ?
Shiga toxin inh: inactive; Pf growth 96h: inactive; Cycloheximide cs: 43; LmPK inh: inactive

Results for Cc1ccccc1Nc1nc(N)nc(CCl)n1 ?
Shiga toxin inh: 52; Pf growth 96h: 5.2µM; Cycloheximide cs: 34; Pf growth 48h: inconclusive; LmPK inh: inactive

Results for COc1ccc(CC(=O)NCCS(=O)(=O)N2CCN(c3ccccc3OC)CC2)cc1 ?
Pf growth 96h: inactive; Pf growth 48h: inactive

Results for Nc1nc(CCl)nc(Nc2ccc3ccccc3c2)n1 ?
Shiga toxin inh: 90.2; Pf growth 96h: 13.1µM; Cycloheximide cs: 73.6; Pf growth 48h: inconclusive; LmPK inh: inactive

How did CCCOC(=O)C1=C(C)NC(=O)NC1c1cc2c(cc1Br)OCO2 (stereo not given) do in these assays?
Shiga toxin inh: inactive; Pf growth 96h: inactive; Cycloheximide cs: inactive; Pf growth 48h: inconclusive; LmPK inh: inactive

Results for O=[N+]([O-])c1nn(-c2ccc(Cl)cc2)n(O)c1=NCc1ccccc1 ?
Shiga toxin inh: inactive; Pf growth 96h: inactive; Cycloheximide cs: 36.4; Pf growth 48h: inactive; LmPK inh: inactive

What do the screens show for `CCc1nc(Nc2cccc(OC)c2)c2oc3ccccc3c2n1`?
Shiga toxin inh: inactive; Pf growth 96h: inconclusive; Cycloheximide cs: 22; Pf growth 48h: inconclusive; LmPK inh: inactive

How did Cc1nn(-c2ccc(N3CCCCC3)nn2)c(C)c1CCC(=O)Nc1cccc(F)c1 do in these assays?
Shiga toxin inh: 84; Pf growth 96h: inconclusive; Cycloheximide cs: 44; Pf growth 48h: inactive; LmPK inh: inactive

What do the screens show for `CCOC(=O)C1(Cc2cccc(Cl)c2)CCCN(C(=O)c2cc(C)n(C)n2)C1` (stereo not given)?
Shiga toxin inh: inactive; Pf growth 96h: inconclusive; Cycloheximide cs: inactive; Pf growth 48h: inactive; LmPK inh: inactive

Results for Oc1ccccc1C1C=C(c2ccc3c(c2)OCO3)NC(c2c(F)cccc2Cl)N1 (stereo not given) ?
Shiga toxin inh: 97; Cycloheximide cs: 46

Results for CCSC1=NC(C)(C)C=C(/C=C/c2ccc(Cl)cc2Cl)N1 ?
Shiga toxin inh: inactive; Pf growth 96h: inconclusive; Cycloheximide cs: inactive; LmPK inh: inactive

What do the screens show for `C#CC[N+](CC)(CC)CC#Cc1ccccc1`?
Shiga toxin inh: inactive; Pf growth 96h: inconclusive; Cycloheximide cs: inactive; Pf growth 48h: inconclusive; LmPK inh: inactive

What do the screens show for `Cc1ccc(Nc2nc(-c3sc(NC(=O)c4ccco4)nc3C)cs2)cc1`?
Shiga toxin inh: inactive; Pf growth 96h: inconclusive; Cycloheximide cs: 19.6; Pf growth 48h: 9.28µM; LmPK inh: inactive

Results for O=C1N=C(N2CCCCC2)S/C1=C\c1ccncc1 ?
Shiga toxin inh: inactive; Pf growth 96h: inconclusive; Cycloheximide cs: inactive; Pf growth 48h: inconclusive; LmPK inh: inactive

Results for CCCc1nc2c(c(=O)c3ccccc3n2C)c(=O)n1-c1ccc(F)cc1 ?
Shiga toxin inh: inactive; Pf growth 96h: inconclusive; Cycloheximide cs: inactive; Pf growth 48h: inconclusive; LmPK inh: inactive

Results for Cc1ncc(CN2CCC(C(=O)Nc3ccc(-n4cccn4)cc3)CC2)s1 ?
Shiga toxin inh: inactive; Pf growth 96h: inactive; Cycloheximide cs: inactive; Pf growth 48h: 1µM; LmPK inh: inactive

How did CCCCC do in these assays?
Pf growth 96h: inconclusive; Pf growth 48h: inactive

What do the screens show for `CSc1ncc(Cl)c(C(=O)Nc2cccc(Cl)c2)n1`?
Shiga toxin inh: inactive; Pf growth 96h: inconclusive; Cycloheximide cs: inactive; Pf growth 48h: inactive; LmPK inh: inactive

How did O=C(O)c1ccc2oc(SCC(=O)N3CCCCC3)nc2c1 do in these assays?
Shiga toxin inh: 58; Cycloheximide cs: 23; Pf growth 48h: inactive; LmPK inh: inactive

What do the screens show for `CC1(C)c2ccccc2-c2nc3ccccc3cc2C1O` (stereo not given)?
Shiga toxin inh: inactive; Pf growth 96h: inactive; Cycloheximide cs: 18; Pf growth 48h: inactive; LmPK inh: inactive

Results for Cn1c(SCC(=O)Nc2ccc3c(c2)OCCO3)nnc1C(F)(F)F ?
Pf growth 96h: inactive; Pf growth 48h: inactive

How did CNc1ccccc1C(C)(C)c1cc(-c2ccc(F)cc2)no1 do in these assays?
Shiga toxin inh: inactive; Pf growth 96h: 8.3µM; Cycloheximide cs: inactive; Pf growth 48h: inconclusive; LmPK inh: inactive

How did Cc1ccc(OC(=O)c2ccncc2)c(C)c1 do in these assays?
Pf growth 96h: inactive; Cycloheximide cs: inactive; Pf growth 48h: inactive; LmPK inh: inactive

What do the screens show for `CNC(=S)N/N=C/c1cn(CCOc2cccc(OC)c2)c2ccccc12`?
Shiga toxin inh: 103; Pf growth 96h: inconclusive; Cycloheximide cs: inactive; Pf growth 48h: inconclusive; LmPK inh: inactive

Results for CN1CCC(=C2c3ccccc3Sc3ccccc32)CC1 ?
Pf growth 96h: inconclusive; Pf growth 48h: 4.3µM

Results for COCCNC(=O)CN1C(=O)NC(c2ccccc2)(c2ccccc2)C1=O ?
Shiga toxin inh: inactive; Pf growth 96h: inactive; Cycloheximide cs: inactive; Pf growth 48h: inactive; LmPK inh: inactive

Results for Cc1cc(=O)[nH]c(SCC(=O)Nc2cccc(S(=O)(=O)N3CCOCC3)c2)n1 ?
Pf growth 96h: inconclusive; Pf growth 48h: inactive

Results for CCCCn1c(-c2ccco2)nc2oc3ccccc3c(=O)c2c1=O ?
Shiga toxin inh: inactive; Pf growth 96h: 9.3µM; Cycloheximide cs: inactive; Pf growth 48h: inconclusive; LmPK inh: inactive

What do the screens show for `COc1ccc(/C=C2\SC(=Nc3ccccc3OC)NC2=O)cc1`?
Shiga toxin inh: inactive; Pf growth 96h: inactive; Cycloheximide cs: 20; Pf growth 48h: 0.33µM; LmPK inh: inactive

How did Cc1c(C#N)c(N)nc(Cl)c1C#N do in these assays?
Shiga toxin inh: inactive; Pf growth 96h: inactive; Cycloheximide cs: inactive; Pf growth 48h: inconclusive; LmPK inh: inactive
